Hits are enriched below; roughly 9.6% of the tested compounds scored in any of these assays.
Autophagy mod: alters autophagy in cells. MEF GFP-LC3 puncta imaging; test concentration mostly 10 µM. calls only at 10 µM (by protocol). 0.98% of 190,000 active. AID 463193;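 active means percentage of spot-positive cells more than 3 SD above its plate mean, without a fluorescence outlier flag or 80% toxicity; inconclusive means no clear call, values can overlap the other calls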;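 further: spot-positive cell cutoff set from DMSO-treated cells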
PTEN del growth: PTEN-deleted cell growth suppression; HCT116 PTEN-null viability, CellTiter-Glo, 60 h; active compounds read low; viability, % at 10 µM; 1.2% of 140,000 active; AID 827;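 active means viability at or below a set limit, 4 SD under the median of all tested compounds, cut at about 3.7% in these data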;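 further: PTEN knockout HCT116 line with beta catenin targeted HCT116 as companion control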
Lmaj promast: reduces viability of Leishmania major promastigotes. resazurin fluorescence viability. inhibition, % at 10 µM. 9% of 200,000 active; in the data active means inhibition above about 50%;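 further: promastigotes grown with compound for 44 hours at 28 °C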
bCat KO growth: beta-catenin-lacking colon tumor cell growth suppression; HCT116 beta-catenin knockout viability, CellTiter-Glo, 60 h; active compounds read low; viability, % at 10 µM; 1.5% of 140,000 active; AID 818;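 active means viability at or under a set limit, the compound median less 4 SD, cut at about 6% in these data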;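 further: 0% = Hyamine 1622 control at 20 µM and 100% = untreated cell control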
INS promoter inh: TRM-6 insulin promoter activity inhibition; AID 1273; 0.9% of 130,000 active; TRM-6 cells (human fetal islet line), insulin promoter-eGFP reporter, imaging; reporter expression induced with tamoxifen; inhibition, % at 2 µM;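 active means inhibition above the mean plus 3 SD, with well images judged a real hit on visual review, cut at about 60% in these data, passing the limit was not always enough; inconclusive means inhibition over the cutoff but images rejected on review; inactive means inhibition not above the cutoff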
Ins promoter up: MIN6 insulin promoter up-regulation; MIN6 insulin promoter-GFP reporter, high-content imaging; active compounds read high; AID 1625; 0.3% of 190,000 active; z-score at 5 µM;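 active means z-score above 3 at 5 µM with at least 500 cells counted in the well; inconclusive means wells under 500 cells, flagged as cytotoxic or low count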
* marks the source's active call; other numbers are inactive results; i = inactive; ? = inconclusive; nt = not tested or not shown; + = active, no number.

SMILES	Autophagy mod	PTEN del growth	Lmaj promast	bCat KO growth	INS promoter inh	Ins promoter up
Clc1ccccc1/C=N/NC1=Nc2cccc3cccc1c23	+	43	9	42	-38	0.79
CSc1ccc(C(=O)C2CCCN(Cc3cccn3-c3cccnc3)C2)cc1 (stereo unspecified)	i	nt	85*	nt	nt	-0.49
COc1ccc(NC(=O)C(c2cc3c(cc2[N+](=O)[O-])OCO3)N(C)Cc2ccccc2)cc1 (stereo unspecified)	i	65	7	70	-30	-0.65
O=C(CNC(=O)c1ccccc1)OCC(=O)N1c2ccccc2Sc2ccccc21	i	95	-3	85	-17	0.8
COc1ccc(NC(=S)N(CCN(C)C)C(C)c2ccco2)cc1Cl (stereo unspecified)	i	91	67*	89	13	-0.5
Cc1cc[n+](-c2[nH]c(=O)sc2/C=N/NC([S-])=Nc2ccccc2)cc1C	i	95	-4	98	13	-0.13
COc1ccc(-c2cc(C(F)F)n3ncc(C(=O)N4CCN5CCCC5C4)c3n2)cc1 (stereo unspecified)	i	59	60*	59	-8	-2.7
Cc1ccc[n+](CC(=O)c2ccc(-c3ccccc3)cc2)c1	i	88	100*	84	11	0.19
CC1=NNC(=O)C1C(c1cccc(O)c1)C(C#N)C#N (stereo unspecified)	nt	nt	nt	nt	nt	-0.22
CCc1nc(C)cn1S(=O)(=O)c1cc(Cl)c(OC)cc1Cl	i	89	43	94	-34	1.1
COc1ccc(CN=Cc2[nH]c3ccc(Br)c(Cl)c3c2O)cc1	i	69	99*	67	-7	nt
Cc1ccccc1C(=O)NC(=S)Nc1ccc(Cc2ccncc2)cc1	i	96	53*	93	27	-0.06
Cc1ccc(NC(=O)CCCN2C(=O)/C(=C/C=C/c3ccccc3)SC2=S)cc1	i	2.4*	3	7	20	0.25
CCN(CC)c1nc(OCCNC(=O)Nc2ccccc2)nc(N(CC)CC)n1	i	77	26	90	71*	1.1
Cc1[nH][nH]c(=O)c1C(c1c(C)[nH][nH]c1=O)c1cn(Cc2ccc(Cl)c(Cl)c2)c2ccccc12	i	5	99*	8	nt	-0.14
CCOc1nc(NC2CCCCC2)nc(NC(C)(C)C)n1	i	64	78*	70	?	nt
Cc1ccc(NC2=C(Cl)C(=O)OC2OC(C)C)c(C)c1 (stereo unspecified)	i	96	-1	88	nt	-0.4
Clc1cccc(Cl)c1Cn1cnc(=NCc2ccco2)c2[nH]cnc21	i	100	20	96	nt	-0.76
CC1S/C(=N/N=C/c2ccco2)NC1=O (stereo unspecified)	i	88	-7	84	nt	-0.13
O=C(CSC1=NCCN1)NC(c1ccccc1)c1ccccc1	i	nt	94*	nt	nt	nt
Nc1ccc2oc(-c3ccccn3)nc2c1	i	91	0	86	9	0.23
COc1ccccc1N1CCN(C(=O)c2ccc(Cl)c(S(=O)(=O)NCc3ccco3)c2)CC1	+	29	-2	28	0	-0.28
O=C(COC(=O)CNC(=O)c1ccc(Cl)cc1Cl)Nc1ccc(N2CCOCC2)cc1	i	nt	-6	nt	nt	-0.2
O=C(NCc1ccc2c(c1)OCO2)C(C(=O)c1ccccc1)n1cc(Cl)ccc1=O (stereo unspecified)	i	96	-6	91	17	-0.24
CC(C)C(=O)N1CCN(c2ccc(NC(=O)c3ccc4c(c3)OCCO4)cc2Cl)CC1	i	1.7*	7	1.3*	25	-0.5
SMILES	Autophagy mod	PTEN del growth	Lmaj promast	bCat KO growth	INS promoter inh	Ins promoter up
CCN(CC)CCOC(=O)c1cccc(OC)c1	i	96	-5	97	-27	0.85
CC(C)CCN1CCN(Cc2ccsc2)CC1CCO (stereo unspecified)	i	nt	-3	nt	nt	-0.06
COC(=O)c1cc2c(ccn2-c2ccc(F)cc2)n1Cc1ccc(C#N)cc1	i	66	47	61	42	-0.76
O=C(Cn1cc([N+](=O)[O-])nc1[N+](=O)[O-])N1CCN(c2ccccc2)CC1	i	nt	100*	nt	nt	1.5
Cn1c(SCCS(=O)(=O)c2ccc(Cl)cc2)nnc1-c1ccccc1	i	92	100*	82	-11	0.47
Cc1oc(-c2cc(F)ccc2F)nc1CN(C)Cc1ccc2nccnc2c1	i	nt	75*	nt	-123	0.01
CCCn1c(/C=N/Nc2nc3ccccc3[nH]2)nc2ccccc21	i	3.0*	100*	3.6*	38	-2.4
COc1ccc(C(c2nnnn2C2CCCCC2)N2CCN(c3ccc(OC)cc3)CC2)cc1 (stereo unspecified)	i	66	89*	73	nt	-1.4
CCc1ccc2nc(NC(=O)c3ccc4c(=O)[nH]c(CN5CCOCC5)nc4c3)sc2c1	i	93	-8	94	nt	0.61
CN(C)Cc1c(-c2ccc(Cl)cc2)nc2ccc(Cl)cn12	i	nt	68*	nt	nt	0.3
Cn1c(=O)c2c(nc(NCCCN3CCOCC3)n2Cc2ccc(Cl)cc2)n(C)c1=O	i	nt	58*	nt	15	-0.98
Cc1c(C=O)c2ccccc2n1CC(=O)N1CCc2ccccc2C1	i	84	5	94	-57	nt
Cc1cccc(NC(=S)N(CCCN2CCOCC2)Cc2cn(C)c3ccccc23)c1	i	65	90*	74	47	-0.17
COc1ccc(NC(=O)CNS(=O)(=O)c2cccs2)c(OC)c1	i	96	-7	89	8	nt
Cc1cccc(C)c1OCC(O)CN (stereo unspecified)	i	88	7	91	50	-0.3
COc1ccc(C2=NCCNC(C(F)(F)F)=C2)cc1	i	nt	4	nt	nt	0.2
Cn1c(COc2ccc3ccccc3c2)nnc1SCC(N)=O	i	105	-5	87	33	0.49
OC(CSc1c(Cl)cccc1Cl)CN1CCN(c2ccccc2F)CC1 (stereo unspecified)	i	95	17	90	-18	0.06
O=C(/C=C/c1c(F)cccc1Cl)Nc1ccncc1	i	57	43	38	-36	?
CC(=O)Nc1ccc(NC(=O)COC(=O)C2(c3ccc(Cl)cc3)CCCC2)cc1	i	77	74*	82	36	nt
CCN(CC)S(=O)(=O)c1ccc(N2CCOCC2)c(NC(=O)C23CC4CC(CC(Cl)(C4)C2)C3)c1	i	65	56*	76	-25	-0.61
Fc1cccc(NC(=S)NCc2ccccn2)c1	i	102	63*	97	-22	0.02
CO/N=C/NC(=O)NOCc1c(Cl)cccc1Cl	i	104	-2	103	57	-0.24
Cc1cc(Br)ccc1NC(=O)CNC(=O)Cn1ncc(Cl)c(Cl)c1=O	i	nt	8	nt	nt	1.7
Cn1c(=O)cc(SCC(=O)N2CCCC2)c2ccccc21	i	92	-5	87	nt	-0.08
Cc1csc2nc(CNS(=O)(=O)c3ccc(-c4ccccc4)cc3)cn12	i	88	-5	91	-29	0.3
